Assay results from the supplement of paper PMC10849652.
The full data set covers some 8,800 targets. This sample favours those with a hit. About 0.5% of all pairs of compound and target were hits. Values without a mark were called inactive.

Assays:
Assay in all cases: log2 fold change, soluble protein after heating vs DMSO (PISA); higher = thermal stabilisation; K562 lysate, 10 uM; active = over 0.2 and 3.5 SD of the protein, either way, in both replicates (recomputed)
[1] = compound: CCCS(=O)(=O)Nc1ccc(F)c(C(=O)c2c[nH]c3ncc(-c4ccc(Cl)cc4)cc23)c1F [vemurafenib]
In short: (§1)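 K562 pellets were dounce-homogenised in PBS pH 7.4 with 1 mM MgCl2, and the crude extract at 1 mg/mL protein was treated with 10 μM compound for 30 min. Aliquots were heated for 3 min across 48°C-58°C, pooled, and brought to 0.5% NP-40 at 4°C; soluble protein was the supernatant after 21,000xg for 90 min. Soluble protein was quantified by TMTpro 16plex LC-MS/MS with channel sums equalised, and reported as log2 fold change in thermal stability against DMSO controls, with values from duplicates.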

[2] = compound: CCCS(=O)(=O)Nc1ccc(F)c(C(=O)c2c[nH]c3ncc(Cl)cc23)c1F
In short: as §1

[3] = compound: CCN(CCCOc1ccc2c(Nc3cc(CC(=O)Nc4cccc(F)c4)[nH]n3)ncnc2c1)CCOP(=O)(O)O [barasertib]
In short: as §1

[4] = compound: CC[C@@H]1C(=O)N(C)c2cnc(Nc3ccc(C(=O)NC4CCN(C)CC4)cc3OC)nc2N1C1CCCC1
In short: as §1

[5] = compound: CC[C@@H]1C(=O)N(C)c2cnc(Nc3ccc(C(=O)N[C@H]4CC[C@H](N5CCN(CC6CC6)CC5)CC4)cc3OC)nc2N1C(C)C [volasertib]
In short: as §1

[6] = compound: CCn1c(C(=O)N(C2CC2)C2CC2)cc2c3c(ncn3C)c(Nc3cc(C)n(C)n3)nc21
In short: as §1

[7] = compound: CCn1cc(-c2ccnc3[nH]c(-c4cccc(CN(C)C)c4)cc23)c(-c2ccc(NC(=O)N(C)C)cc2)n1
In short: as §1

[8] = compound: CN1CCC(CNc2ccc3ncc(-c4cccc(OC(F)(F)F)c4)n3n2)CC1
In short: as §1

[9] = compound: CN1CCN(CCOc2cc(OC3CCOCC3)c3c(Nc4c(Cl)ccc5c4OCO5)ncnc3c2)CC1 [saracatinib]
In short: as §1

[10] = compound: CN1CCN(c2nc(C3=C(c4c[nH]c5ccccc45)C(=O)NC3=O)c3ccccc3n2)CC1 [sotrastaurin]
In short: as §1

[11] = compound: CN1CC[C@H](c2c(O)cc(O)c3c(=O)cc(-c4ccccc4Cl)oc23)[C@H](O)C1 [alvocidib]
In short: as §1

[12] = compound: CN1CCc2c(c3ccccc3n2Cc2ccc(C(=O)NO)cc2)C1 [Tubastatin A]
In short: as §1

[13] = compound: CNC(=O)C1=CC=CC=C1NC2=NC(=NC=C2Cl)NC3=C(C=C(C=C3)N4CCOCC4)OC
In short: as §1

[14] = compound: CNC(=O)c1ccc(Nc2ncc(C(F)(F)F)c(NCc3nccnc3N(C)S(C)(=O)=O)n2)cc1 [defactinib]
In short: as §1

[15] = compound: CNc1nc(-c2ccc3c(N)n[nH]c3c2)cc(N2C[C@@H](C(=O)NC3CCCCC3)CC[C@H]2C)n1
In short: as §1

[16] = compound: COC(=O)N[C@@H](C)CNc1nccc(-c2cn(C(C)C)nc2-c2cc(Cl)cc(NS(C)(=O)=O)c2F)n1 [encorafenib]
In short: as §1

[17] = compound: COC(=O)[C@H](CCSC)NC(=O)C1=C(C=C(C=C1)NC[C@H](CS)N)C2=CC=CC=C2
In short: as §1

[18] = compound: COc1cc(Nc2ncc3c(n2)-c2ccc(Cl)cc2C(c2c(F)cccc2OC)=NC3)ccc1C(=O)O [alisertib]
In short: as §1

[19] = compound: COc1cc2nc(-c3cc(F)ccc3O)nc(N[C@@H]3CNC[C@H]3C(C)(C)O)c2cc1OC
In short: as §1

[20] = compound: COc1cc2ncnc(Nc3ccc(F)c(Cl)c3)c2cc1OCCCN1CCOCC1 [gefitinib]
In short: as §1

Sequence of UniProt Q86UE8 (Q86UE8 whole entry, looked up): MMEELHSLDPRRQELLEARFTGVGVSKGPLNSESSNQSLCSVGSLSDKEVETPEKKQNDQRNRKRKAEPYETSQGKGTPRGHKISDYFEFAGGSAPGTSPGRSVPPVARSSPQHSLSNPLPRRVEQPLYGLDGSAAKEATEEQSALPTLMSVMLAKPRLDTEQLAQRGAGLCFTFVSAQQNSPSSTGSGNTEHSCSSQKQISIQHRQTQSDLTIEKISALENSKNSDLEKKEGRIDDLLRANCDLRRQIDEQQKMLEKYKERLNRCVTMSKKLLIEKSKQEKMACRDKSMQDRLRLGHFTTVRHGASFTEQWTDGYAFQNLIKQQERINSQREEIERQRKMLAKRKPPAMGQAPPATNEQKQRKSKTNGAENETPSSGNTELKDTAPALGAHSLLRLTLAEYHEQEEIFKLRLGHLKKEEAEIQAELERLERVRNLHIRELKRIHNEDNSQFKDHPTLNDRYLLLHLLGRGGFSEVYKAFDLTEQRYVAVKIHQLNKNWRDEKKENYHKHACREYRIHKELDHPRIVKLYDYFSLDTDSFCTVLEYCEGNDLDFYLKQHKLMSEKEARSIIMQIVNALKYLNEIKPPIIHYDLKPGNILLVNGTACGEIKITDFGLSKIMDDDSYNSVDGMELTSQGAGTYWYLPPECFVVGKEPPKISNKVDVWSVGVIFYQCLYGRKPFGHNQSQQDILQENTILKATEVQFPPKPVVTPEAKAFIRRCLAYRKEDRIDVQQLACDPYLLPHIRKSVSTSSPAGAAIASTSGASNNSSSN
Sequence of UniProt Q9UKI8 (Q9UKI8 whole entry, looked up): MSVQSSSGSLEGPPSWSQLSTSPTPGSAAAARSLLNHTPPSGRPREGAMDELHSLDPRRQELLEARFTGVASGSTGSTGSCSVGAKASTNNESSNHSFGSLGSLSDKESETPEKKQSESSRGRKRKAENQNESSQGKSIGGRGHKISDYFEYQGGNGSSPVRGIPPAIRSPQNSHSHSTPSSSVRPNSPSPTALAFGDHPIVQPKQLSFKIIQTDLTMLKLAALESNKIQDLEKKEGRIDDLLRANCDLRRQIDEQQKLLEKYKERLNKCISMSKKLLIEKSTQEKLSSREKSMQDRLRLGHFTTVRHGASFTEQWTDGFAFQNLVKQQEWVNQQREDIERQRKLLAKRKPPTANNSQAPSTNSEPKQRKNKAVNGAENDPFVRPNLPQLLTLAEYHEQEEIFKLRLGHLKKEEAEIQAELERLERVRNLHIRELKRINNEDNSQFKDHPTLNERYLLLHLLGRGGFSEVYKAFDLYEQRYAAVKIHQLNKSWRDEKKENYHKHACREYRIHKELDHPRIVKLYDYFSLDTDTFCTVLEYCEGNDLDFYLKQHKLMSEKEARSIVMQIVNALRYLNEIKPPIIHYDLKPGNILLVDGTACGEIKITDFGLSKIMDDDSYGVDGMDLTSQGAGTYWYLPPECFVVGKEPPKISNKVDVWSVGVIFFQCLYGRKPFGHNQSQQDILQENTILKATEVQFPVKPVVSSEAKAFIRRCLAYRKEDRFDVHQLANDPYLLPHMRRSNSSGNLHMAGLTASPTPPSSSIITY
Sequence of UniProt P33981 (P33981 whole entry, looked up): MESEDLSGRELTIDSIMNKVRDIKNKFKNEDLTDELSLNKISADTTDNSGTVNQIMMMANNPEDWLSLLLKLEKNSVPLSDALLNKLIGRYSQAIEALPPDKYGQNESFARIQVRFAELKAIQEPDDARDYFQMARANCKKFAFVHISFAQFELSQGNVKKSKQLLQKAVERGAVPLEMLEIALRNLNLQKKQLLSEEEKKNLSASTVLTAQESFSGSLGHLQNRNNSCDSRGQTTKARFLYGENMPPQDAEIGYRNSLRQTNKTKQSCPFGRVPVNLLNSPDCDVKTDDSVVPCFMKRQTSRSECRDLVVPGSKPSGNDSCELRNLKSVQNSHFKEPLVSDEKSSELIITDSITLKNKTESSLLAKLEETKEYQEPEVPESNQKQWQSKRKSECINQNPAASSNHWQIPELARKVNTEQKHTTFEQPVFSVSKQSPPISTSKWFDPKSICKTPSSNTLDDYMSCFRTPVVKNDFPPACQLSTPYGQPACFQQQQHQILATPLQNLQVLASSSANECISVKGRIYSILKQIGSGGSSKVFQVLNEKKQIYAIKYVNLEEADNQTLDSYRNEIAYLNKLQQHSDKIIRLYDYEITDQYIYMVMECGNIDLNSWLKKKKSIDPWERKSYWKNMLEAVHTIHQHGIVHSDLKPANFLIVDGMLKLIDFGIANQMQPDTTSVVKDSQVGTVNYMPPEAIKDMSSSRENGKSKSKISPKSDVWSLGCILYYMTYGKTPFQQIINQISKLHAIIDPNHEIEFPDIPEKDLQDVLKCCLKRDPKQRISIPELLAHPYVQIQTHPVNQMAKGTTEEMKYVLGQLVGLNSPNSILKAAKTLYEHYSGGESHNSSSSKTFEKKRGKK
Sequence of UniProt Q12788 (Q12788 whole entry, looked up): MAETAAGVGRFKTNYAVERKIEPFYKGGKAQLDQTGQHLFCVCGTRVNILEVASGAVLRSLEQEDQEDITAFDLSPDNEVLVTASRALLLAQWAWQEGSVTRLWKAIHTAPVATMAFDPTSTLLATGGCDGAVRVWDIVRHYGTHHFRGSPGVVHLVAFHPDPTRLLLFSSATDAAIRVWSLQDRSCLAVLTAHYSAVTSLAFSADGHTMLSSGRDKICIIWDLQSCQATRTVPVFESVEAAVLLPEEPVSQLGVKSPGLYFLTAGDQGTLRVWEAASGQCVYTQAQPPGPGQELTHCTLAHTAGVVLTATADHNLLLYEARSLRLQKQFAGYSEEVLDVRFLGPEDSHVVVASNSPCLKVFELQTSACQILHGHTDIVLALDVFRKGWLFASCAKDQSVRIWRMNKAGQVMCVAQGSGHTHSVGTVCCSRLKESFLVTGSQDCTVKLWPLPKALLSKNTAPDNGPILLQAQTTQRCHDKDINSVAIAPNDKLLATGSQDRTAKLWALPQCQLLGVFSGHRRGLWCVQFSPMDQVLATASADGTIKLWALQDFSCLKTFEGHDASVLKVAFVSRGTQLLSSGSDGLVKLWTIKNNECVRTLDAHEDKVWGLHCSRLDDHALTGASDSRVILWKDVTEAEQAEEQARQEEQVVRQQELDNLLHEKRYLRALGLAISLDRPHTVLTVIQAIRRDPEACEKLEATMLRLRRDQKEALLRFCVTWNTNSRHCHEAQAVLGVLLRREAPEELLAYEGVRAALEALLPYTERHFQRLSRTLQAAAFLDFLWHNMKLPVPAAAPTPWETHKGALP
Sequence of UniProt Q96K49 (Q96K49 whole entry, looked up): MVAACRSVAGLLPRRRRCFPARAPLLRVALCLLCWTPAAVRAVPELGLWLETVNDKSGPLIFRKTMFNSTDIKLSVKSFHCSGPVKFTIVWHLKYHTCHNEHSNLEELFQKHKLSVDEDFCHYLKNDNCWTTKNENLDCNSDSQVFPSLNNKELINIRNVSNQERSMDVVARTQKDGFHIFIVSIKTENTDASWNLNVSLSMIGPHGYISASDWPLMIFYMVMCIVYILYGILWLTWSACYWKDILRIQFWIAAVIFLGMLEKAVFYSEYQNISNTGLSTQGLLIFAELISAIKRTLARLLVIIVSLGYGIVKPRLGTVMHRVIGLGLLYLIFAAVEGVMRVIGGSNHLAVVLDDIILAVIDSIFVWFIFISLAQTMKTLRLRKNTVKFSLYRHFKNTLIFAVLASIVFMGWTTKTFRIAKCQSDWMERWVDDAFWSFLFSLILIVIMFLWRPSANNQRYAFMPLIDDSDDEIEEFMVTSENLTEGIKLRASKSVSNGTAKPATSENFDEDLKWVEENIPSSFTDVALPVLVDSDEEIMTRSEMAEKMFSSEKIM
Sequence of UniProt A6NFQ2 (A6NFQ2 whole entry, looked up): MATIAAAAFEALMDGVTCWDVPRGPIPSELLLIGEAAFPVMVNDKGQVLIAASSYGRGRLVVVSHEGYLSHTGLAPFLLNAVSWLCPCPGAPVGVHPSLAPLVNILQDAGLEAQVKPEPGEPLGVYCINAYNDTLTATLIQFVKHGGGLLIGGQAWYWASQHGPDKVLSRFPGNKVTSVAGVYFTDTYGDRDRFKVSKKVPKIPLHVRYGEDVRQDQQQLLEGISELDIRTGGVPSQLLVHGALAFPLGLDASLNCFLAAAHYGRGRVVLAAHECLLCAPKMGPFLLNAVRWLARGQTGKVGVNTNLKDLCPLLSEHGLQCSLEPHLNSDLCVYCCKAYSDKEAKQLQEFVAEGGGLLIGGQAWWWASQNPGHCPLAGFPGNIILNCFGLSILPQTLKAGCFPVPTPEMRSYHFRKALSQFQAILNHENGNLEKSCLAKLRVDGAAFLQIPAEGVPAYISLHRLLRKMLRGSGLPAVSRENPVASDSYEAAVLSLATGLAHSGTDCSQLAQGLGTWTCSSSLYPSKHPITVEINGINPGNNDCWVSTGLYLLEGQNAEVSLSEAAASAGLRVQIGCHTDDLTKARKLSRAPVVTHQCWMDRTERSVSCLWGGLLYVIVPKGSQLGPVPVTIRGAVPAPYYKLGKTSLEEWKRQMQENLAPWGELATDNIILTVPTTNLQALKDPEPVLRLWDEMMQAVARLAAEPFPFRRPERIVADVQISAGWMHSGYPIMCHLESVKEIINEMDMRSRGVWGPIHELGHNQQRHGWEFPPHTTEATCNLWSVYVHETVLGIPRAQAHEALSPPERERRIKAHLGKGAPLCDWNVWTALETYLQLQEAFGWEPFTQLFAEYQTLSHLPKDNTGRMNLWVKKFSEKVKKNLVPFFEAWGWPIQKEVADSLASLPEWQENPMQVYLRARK
Sequence of UniProt P61960 (P61960 whole entry, looked up): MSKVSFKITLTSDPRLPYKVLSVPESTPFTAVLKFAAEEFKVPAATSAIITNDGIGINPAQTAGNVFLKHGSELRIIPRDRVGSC

Row | Target | log2 fold change [1] | log2 fold change [2] | log2 fold change [3] | log2 fold change [4] | log2 fold change [5] | log2 fold change [6] | log2 fold change [7] | log2 fold change [8] | log2 fold change [9] | log2 fold change [10] | log2 fold change [11] | log2 fold change [12] | log2 fold change [13] | log2 fold change [14] | log2 fold change [15] | log2 fold change [16] | log2 fold change [17] | log2 fold change [18] | log2 fold change [19] | log2 fold change [20]
1 | UCHL5 isoform 3 (UniProt Q9Y5K5) | 0.013 | 0.016 | -0.001 | -0.019 | -0.017 | 0.014 | 0.164 | -0.06 | -0.012 | -0.005 | -0.009 | -0.063 | 0.008 | -0.024 | -0.011 | -0.004 | 0.088 | -0.026 | -0.012 | -0.014
2 | TMEM87B (UniProt Q96K49) | -0.004 | 0.047 | 0.091 | 0.018 | 0.005 | -0.006 | 0.074 | -0.032 | -0.166 | 0.026 | 0.035 | 0.044 | -0.035 | -0.032 | -0.045 | -0.055 | 0.017 | 0.004 | 0.031 | 0.018
3 | TYMS (UniProt P04818) | -0.009 | 0.006 | 0.022 | -0.053 | -0.041 | -0.004 | -0.035 | -0.064 | 0 | 0.008 | 0.015 | -0.023 | 0.017 | 0.002 | -0.018 | 0.013 | -0.006 | 0.021 | 0.006 | -0.024
4 | TBC1D2B (UniProt Q9UPU7) | 0.037 | 0.014 | 0.001 | 0.012 | -0.099 | -0.018 | 0.004 | -0.041 | 0.033 | 0.062 | -0.023 | -0.157 | 0.038 | 0.04 | -0.047 | 0.03 | 0.063 | 0.011 | 0.103 | -0.001
5 | TLK2 isoform 2 (UniProt Q86UE8) | -0.015 | -0.011 | 0.017 | -0.068 | -0.03 | -0.009 | -0.171 | 0.085 | 0.021 | 0.26 (active) | -0.027 | -0.07 | -0.03 | 0.117 | -0.071 | 0.046 | -0.063 | -0.01 | 0.041 | -0.004
6 | TLK1 isoform 2 (UniProt Q9UKI8) | 0.001 | -0.003 | 0.06 | -0.048 | -0.078 | 0.01 | -0.092 | 0.072 | 0.014 | 0.393 (active) | -0.05 | -0.092 | 0.046 | 0.16 | 0.023 | -0.045 | -0.14 | -0.028 | 0.05 | 0.01
7 | TRIM25 (UniProt Q14258) | 0.017 | 0.012 | 0.001 | -0.024 | -0.006 | -0.007 | 0.029 | -0.035 | -0.002 | -0.05 | 0.022 | -0.04 | 0.009 | -0.009 | 0.042 | -0.011 | -0.058 | -0.01 | -0.002 | -0.029
8 | TCAF2 (UniProt A6NFQ2) | 0.052 | 0.041 | -0.048 | -0.027 | -0.049 | 0.045 | 0.003 | -0.05 | 0.004 | -0.017 | -0.016 | -0.183 | -0.026 | 0.067 | -0.026 | 0.006 | 0.044 | 0.03 | -0.067 | -0.042
9 | UFM1 (UniProt P61960) | -0.249 | -0.035 | 0.039 | 0.044 | 0.047 | 0.014 | 0.491 | -0.338 | 0.016 | 0.028 | 0.253 | 0.102 | 0.037 | 0.136 | 0.088 | 0.023 | -0.076 | 0.038 | -0.08 | -0.116
10 | TTC27 (UniProt Q6P3X3) | 0.015 | 0.007 | 0.028 | -0.07 | -0.074 | 0.015 | -0.085 | -0.058 | 0.055 | 0.051 | 0.012 | -0.148 | -0.049 | 0.023 | -0.007 | 0.028 | 0.057 | 0.027 | 0.012 | 0.02
11 | TBCE (UniProt Q15813) | 0.04 | 0.015 | 0.024 | -0.065 | -0.082 | 0.048 | -0.044 | -0.023 | 0.013 | 0.001 | -0.008 | -0.162 | -0.026 | 0.031 | -0.028 | -0.008 | 0.265 (active) | -0.008 | -0.006 | -0.006
12 | TMPO (UniProt P42167) | 0.063 | 0.008 | 0.003 | -0.01 | 0.013 | 0.022 | 0.033 | -0.033 | 0.014 | -0.014 | -0.007 | 0.018 | -0.034 | -0.015 | 0.029 | 0.035 | -0.163 | -0.026 | -0.025 | 0.027
13 | TECR (UniProt Q9NZ01) | -0.003 | 0.054 | 0.082 | -0.02 | 0.001 | 0.032 | 0.014 | -0.247 | 0.045 | -0.034 | 0.05 | -0.015 | -0.046 | 0.052 | -0.008 | 0.068 | -0.104 | 0.053 | 0.048 | -0.008
14 | TRAPPC9 isoform 2 (UniProt Q96Q05) | 0.053 | 0.001 | 0.007 | -0.004 | -0.059 | 0.021 | 0.011 | 0.019 | 0.005 | -0.035 | -0.017 | -0.128 | 0.002 | -0.011 | -0.075 | 0.022 | -0.015 | -0.036 | 0.021 | -0.017
15 | TBL3 (UniProt Q12788) | 0.02 | 0.003 | 0.042 | -0.018 | -0.006 | 0.004 | -0.005 | -0.012 | 0.026 | 0.009 | -0.019 | -0.08 | 0.014 | 0.016 | 0.01 | -0.021 | 0.072 | 0.015 | 0.006 | -0.123
16 | TTK (UniProt P33981) | -0.009 | 0.02 | 0.06 | 0.089 | -0.026 | -0.048 | -0.018 | 0.01 | -0.037 | 0.072 | -0.004 | -0.141 | 0.616 (active) | 0.434 (active) | 0.101 | 0.004 | -0.02 | 0.078 | 0.103 | -0.102
